Our source for the z-score values is PubChem BioAssay.

Structures are written as SMILES. The source made the active and inactive calls.

The nature of the first assay: PSAC antagonists in infected red cells, primary screen, cell-based, P. falciparum Indochina, OD700, 1 h (AID 1154). As to conditions: P. falciparum Indochina infected RBC osmotic lysis, higher = more signal, called active from +8 up or from −8 down.
Regarding `CCN1C(=O)[C@H]2[C@H]3[C@H](O)[C@H](O)CC(=NOCC=C(C)CCC=C(C)C)[C@@H]3CC[C@H]2C1=O`, the z-score was 1.17 (inactive).

As to `O=C1[C@H]2[C@H]3[C@H](O)[C@H](O)CC(=NOC[C@@H](O)COCc4ccco4)[C@@H]3CC[C@H]2C(=O)N1Cc1ccccc1`, the z-score was 28.6 (active).

Take `O=C1[C@H]2CCn3c(=O)n(-c4ccccc4)c(=O)n3[C@H]2[C@H](O)[C@@H]2O[C@H]12`: the z-score was -0.132 (inactive).

In the case of `CON=C[C@@H](OC)[C@H](C)C=CCC(=O)OC`, the z-score was 0.0283 (inactive).

For `CC(C)=CCCC(C)=CCON=C1C[C@@H](O)[C@@H](O)[C@@H]2[C@@H]3C(=O)N(Cc4ccc5c(c4)OCO5)C(=O)[C@@H]3CC[C@@H]12`, the z-score is 31.3 (active).

Turning to `CC(=O)OC[C@H]1O[C@H](CC=NO[C@@H](C)c2cc(-c3c(C)cc(C)cc3C)no2)C=C[C@@H]1OC(C)=O`, the z-score was 2.12 (inactive).

`COc1ccc(-c2cnnc(CCCn3ccnc3-c3ccccc3)n2)cc1`: the z-score is 26.2 (active).

With `O=C1C2=CC[C@H]3C(=O)N(c4ccc(F)cc4F)C(=O)[C@H]3[C@H]2[C@H](O)[C@@H]2O[C@H]12`, the z-score was -0.487 (inactive).

`COC(=O)CC=C[C@@H](C)[C@@H](C=NOC[C@@H](O)COCc1ccco1)OC`: the z-score was 0.202 (inactive).

Regarding `COC(=O)[C@H](C)NC(=O)CCC1CC(OC(=O)NCc2cccc3ccccc23)CC2(CCCC(COC(=O)NCCCN3CCCC3=O)O2)O1` (some centres not stated), the z-score is 0.381 (inactive).

`CCOC(=O)[C@H](CC(C)C)NC(=O)CCC1CC(OC(=O)NCc2ccc3c(c2)OCO3)CC2(CCCC(COC(=O)NCCc3ccccc3OC)O2)O1` (some centres not stated): the z-score is -1.67 (inactive).

Take `CO[C@@H](C(C)C)[C@@H](C)C1OC(=O)CC1O` (some centres not stated): the z-score is -0.315 (inactive).

Take `Cc1ccc(C(C)C)n1C(=O)OC(C)(C)C`: the z-score was -0.446 (inactive).

For the compound `CCOC(=O)[C@H](Cc1ccccc1)NC(=O)CCC1CC(OC(=O)NCc2ccc3c(c2)OCO3)CC2(CCCC(COC(=O)NCCOc3ccccc3)O2)O1` (some centres not stated), the z-score is -1.84 (inactive).

`CSCC[C@@H]1NC(=O)CC=C[C@@H](C)COC(=O)[C@H](C)COC1=O`: the z-score is -0.274 (inactive).

As for `CO[C@H]1COC(=O)CCC[C@H](C)[C@@H](OC)COC(=O)CC=C[C@@H]1C`, the z-score is -1.29 (inactive).

For `CC(C)[C@@H](OCc1ccccc1)[C@H](C)C=NO[C@@H](C)c1cn([C@H](CO)Cc2ccccc2)nn1`, the z-score is 1.82 (inactive).

Turning to `CCN1C(=O)[C@H]2[C@@H]3C(=CC[C@H]2C1=O)C(=O)[C@H]1O[C@H]1[C@H]3O`, the z-score was 1.17 (inactive).

Turning to `CC(C)=CCCC(C)=CCON=C1C[C@@H](O)[C@@H](O)[C@@H]2[C@@H]3C(=O)N(C4CCCCC4)C(=O)[C@@H]3CC[C@H]12`, the z-score is 7.24 (inactive).

As for `C=CC[C@@H]1C=C[C@H](ON=C[C@@H](NS(=O)(=O)c2ccc(C)cc2)[C@H](C)C=CCC(=O)OC)[C@@H](CO)O1`, the z-score was 1.16 (inactive).

Consider `COC(=O)[C@H](C)NC(=O)CCC1CC(OC(=O)NCCc2ccc(F)cc2)CC2(CCCC(COC(=O)NCCOc3ccccc3)O2)O1` (some centres not stated), for which the z-score was -1.23 (inactive).

`CO[C@@H]1COC(=O)[C@H](COCc2ccccc2)NC(=O)CC=C[C@@H](C)[C@H](OC)COC(=O)[C@@H](C)NC(=O)CC=C[C@H]1C`: the z-score is -0.302 (inactive).

For `CC(CCC(=O)OC[C@H]1O[C@H](C#Cc2ccccc2)C=C[C@@H]1Oc1ccc(C)cc1)=NOC[C@@H](C)[C@H](OCc1ccccc1)C(C)C`, the z-score was 0.551 (inactive).

`COC(=O)[C@H](C)NC(=O)CC=C[C@@H](C)[C@@H]1C=C[C@H](O)[C@@H](CO)O1`: the z-score is -0.488 (inactive).

As to `C=CC[C@@H]1C=C[C@H](ON=C(C)CCN2CCCc3nc(C)c(C)cc32)[C@@H](CO)O1`, the z-score was 3.7 (inactive).

With `O=C1C=C[C@@H](O)[C@@H]2[C@@H]3C(=O)N(Cc4ccccc4)C(=O)[C@@H]3CC[C@@H]12`, the z-score was 0.09 (inactive).

A further assay is described as follows: PSAC antagonists in infected red cells, primary screen, cell-based, P. falciparum Indochina, OD700, 2 h (AID 1155).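 Also: lysis reports solute entry through the parasite surface anion channel PSAC; channel blockers reduce lysis of infected cells.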 As to conditions: P. falciparum Indochina infected erythrocytes, osmotic lysis OD700; higher = more signal, called active from +8 up or from −8 down.
Consider `CON=C(C)CCC(=O)OC[C@H]1O[C@H](C#Cc2ccccc2)C=C[C@@H]1Oc1ccc(C)cc1`, for which the z-score is 0.277 (inactive).

For the compound `CC(C)(C)N1C(=O)[C@H]2[C@H]3[C@H](O)[C@H](O)CC(=NOC[C@@H](O)COCc4ccco4)[C@@H]3CC[C@H]2C1=O`, the z-score was -0.335 (inactive).

With `CO[C@@H]1[C@H](O)CO[C@H]1C=Cc1ccccc1`, the z-score is 0.178 (inactive).

As to `CCN1C(=O)[C@H]2[C@H]3[C@H](O)[C@H](O)CC(=NOCC[C@@H]4C=C[C@H](OC(C)=O)[C@@H](COC(C)=O)O4)[C@@H]3CC[C@H]2C1=O`, the z-score was 0.329 (inactive).

Regarding `CO[C@@H](C1CCCCC1)[C@@H](C)[C@H](OCc1cccc(Br)c1)[C@@H](C)CO`, the z-score is 1.29 (inactive).

With `CCOC(=O)CCN1C(=O)[C@H]2[C@H]3[C@H](O)[C@H](O)CC(=NOCC(C)C)[C@@H]3CC[C@H]2C1=O`, the z-score was 0.232 (inactive).

For `CCOC(=O)CCN1C(=O)[C@H]2[C@H]3[C@H](O)[C@H](O)CC(=NO[C@@H]4O[C@H](CO)[C@@H](O)[C@H](O)[C@H]4O)[C@@H]3CC[C@H]2C1=O`, the z-score was 0.155 (inactive).

For `CO[C@H]1COC(=O)CC=C[C@@H](C)COC(=O)[C@H]2CCCN2C(=O)CC=C[C@H]1C`, the z-score was -0.25 (inactive).

On to `CCOC(=O)[C@H](Cc1ccccc1)NC(=O)CCC1CC(OC(=O)NCc2cccc3ccccc23)CC2(CCCC(COC(=O)NCCc3ccccc3OC)O2)O1` (some centres not stated), for which the z-score is 0.185 (inactive).

`Cc1ccc(S(=O)(=O)N[C@@H]2COC(=O)CC=C[C@@H](C)[C@H](NS(=O)(=O)c3ccc(C)cc3)COC(=O)[C@H](C)NC(=O)CC=C[C@H]2C)cc1`: the z-score is -0.159 (inactive).

As to `CCN1C(=O)[C@H]2[C@H]3[C@H](O)[C@H](O)CC(=NOCC=C(C)CCC=C(C)C)[C@@H]3CC[C@H]2C1=O`, the z-score was 0.579 (inactive).

For the compound `O=C1[C@H]2[C@H]3[C@H](O)[C@H](O)CC(=NOC[C@@H](O)COCc4ccco4)[C@@H]3CC[C@H]2C(=O)N1Cc1ccccc1`, the z-score was 4.72 (inactive).

With `O=C1[C@H]2CCn3c(=O)n(-c4ccccc4)c(=O)n3[C@H]2[C@H](O)[C@@H]2O[C@H]12`, the z-score was 0.105 (inactive).

On to `CON=C[C@@H](OC)[C@H](C)C=CCC(=O)OC`, for which the z-score is 0.325 (inactive).

For `CC(C)=CCCC(C)=CCON=C1C[C@@H](O)[C@@H](O)[C@@H]2[C@@H]3C(=O)N(Cc4ccc5c(c4)OCO5)C(=O)[C@@H]3CC[C@@H]12`, the z-score is 5.69 (inactive).

`CC(=O)OC[C@H]1O[C@H](CC=NO[C@@H](C)c2cc(-c3c(C)cc(C)cc3C)no2)C=C[C@@H]1OC(C)=O`: the z-score is 0.629 (inactive).

In the case of `COc1ccc(-c2cnnc(CCCn3ccnc3-c3ccccc3)n2)cc1`, the z-score is 9.62 (active).

In the case of `O=C1C2=CC[C@H]3C(=O)N(c4ccc(F)cc4F)C(=O)[C@H]3[C@H]2[C@H](O)[C@@H]2O[C@H]12`, the z-score was -0.122 (inactive).

Turning to `COC(=O)CC=C[C@@H](C)[C@@H](C=NOC[C@@H](O)COCc1ccco1)OC`, the z-score was 0.322 (inactive).

Turning to `COC(=O)[C@H](C)NC(=O)CCC1CC(OC(=O)NCc2cccc3ccccc23)CC2(CCCC(COC(=O)NCCCN3CCCC3=O)O2)O1` (some centres not stated), the z-score is 0.397 (inactive).

On to `CCOC(=O)[C@H](CC(C)C)NC(=O)CCC1CC(OC(=O)NCc2ccc3c(c2)OCO3)CC2(CCCC(COC(=O)NCCc3ccccc3OC)O2)O1` (some centres not stated), for which the z-score was -0.213 (inactive).

In the case of `CO[C@@H](C(C)C)[C@@H](C)C1OC(=O)CC1O` (some centres not stated), the z-score is 0.0974 (inactive).

Take `Cc1ccc(C(C)C)n1C(=O)OC(C)(C)C`: the z-score is -1.44 (inactive).

Regarding `CCOC(=O)[C@H](Cc1ccccc1)NC(=O)CCC1CC(OC(=O)NCc2ccc3c(c2)OCO3)CC2(CCCC(COC(=O)NCCOc3ccccc3)O2)O1` (some centres not stated), the z-score was 0.179 (inactive).

In the case of `CSCC[C@@H]1NC(=O)CC=C[C@@H](C)COC(=O)[C@H](C)COC1=O`, the z-score was -1.3 (inactive).

Take `CO[C@H]1COC(=O)CCC[C@H](C)[C@@H](OC)COC(=O)CC=C[C@@H]1C`: the z-score is -1.22 (inactive).

Turning to `CC(C)[C@@H](OCc1ccccc1)[C@H](C)C=NO[C@@H](C)c1cn([C@H](CO)Cc2ccccc2)nn1`, the z-score is -0.246 (inactive).

In the case of `CCN1C(=O)[C@H]2[C@@H]3C(=CC[C@H]2C1=O)C(=O)[C@H]1O[C@H]1[C@H]3O`, the z-score is 0.497 (inactive).

On to `CC(C)=CCCC(C)=CCON=C1C[C@@H](O)[C@@H](O)[C@@H]2[C@@H]3C(=O)N(C4CCCCC4)C(=O)[C@@H]3CC[C@H]12`, for which the z-score was 0.991 (inactive).

Take `C=CC[C@@H]1C=C[C@H](ON=C[C@@H](NS(=O)(=O)c2ccc(C)cc2)[C@H](C)C=CCC(=O)OC)[C@@H](CO)O1`: the z-score is 0.278 (inactive).

In the case of `COC(=O)[C@H](C)NC(=O)CCC1CC(OC(=O)NCCc2ccc(F)cc2)CC2(CCCC(COC(=O)NCCOc3ccccc3)O2)O1` (some centres not stated), the z-score was -0.257 (inactive).

Consider `CO[C@@H]1COC(=O)[C@H](COCc2ccccc2)NC(=O)CC=C[C@@H](C)[C@H](OC)COC(=O)[C@@H](C)NC(=O)CC=C[C@H]1C`, for which the z-score was -0.0696 (inactive).

With `CC(CCC(=O)OC[C@H]1O[C@H](C#Cc2ccccc2)C=C[C@@H]1Oc1ccc(C)cc1)=NOC[C@@H](C)[C@H](OCc1ccccc1)C(C)C`, the z-score is 0.498 (inactive).

Take `COC(=O)[C@H](C)NC(=O)CC=C[C@@H](C)[C@@H]1C=C[C@H](O)[C@@H](CO)O1`: the z-score is 0.544 (inactive).

For the compound `C=CC[C@@H]1C=C[C@H](ON=C(C)CCN2CCCc3nc(C)c(C)cc32)[C@@H](CO)O1`, the z-score is 0.327 (inactive).

On to `O=C1C=C[C@@H](O)[C@@H]2[C@@H]3C(=O)N(Cc4ccccc4)C(=O)[C@@H]3CC[C@@H]12`, for which the z-score was 0.201 (inactive).
